# Data as given in ChEMBL document CHEMBL3988442, “University of Dundee, Small-Polar-MMV Screening Library” (2021).
# Hit rate of the full screen: of about 69,000 compounds, about 950 (1.4%) showed an effect of 50% or more. The full list was thinned out, with strong results kept by preference.
# Test system: Mycobacterium tuberculosis
# Assay: Cornell M. t heat shock assay; also: in the data most compounds retested in dose-response had high values
# Assay type: functional, organism-based
# Set-up: dose or concentration left out as unconfirmed
row,Structure (SMILES),Percent Effect
1,CC1CCN(c2ncc3c(n2)CN(C2CCS(=O)(=O)C2)C3=O)CC1 (centres undefined),-20.34%
2,O=C(O)C(F)(F)F.c1csc(CN2CCc3nnc(COc4cncnc4)n3CC2)c1,-24.48%
3,CCN(CC)C(=O)Cn1ccc2cc(NC(=O)C3CC3)ccc21,25.7%
4,Cl.NC(=O)COc1ccc(CNCc2ccc(F)cc2)cc1,-18.87%
5,NC(=O)N1CCC2(CC1)CN(Cc1cccnc1)C(=O)CO2.O=C(O)C(F)(F)F,-31.58%
6,Cc1cnccc1NC(=O)CCc1ccsc1,-21.59%
7,CC(=O)c1ccc(NC(=O)c2ccc3c(c2)C2(CCCCC2)CN3)cc1.O=C(O)C(F)(F)F,36.54%
8,O=C(CN1CCCC1c1nc2cc(F)ccc2[nH]1)NCc1ccccn1 (centres undefined),-20.62%
9,CCOC(=O)C1CCN(C(=O)c2cc(Br)ccc2-n2cnnn2)CC1,2.973%
10,O=C(c1ccccn1)N1CCCN(Cc2nnc(C3CC3)o2)CC1,27.04%
11,CC(NCCc1nccn1Cc1ccccc1)c1cccs1 (centres undefined),34.94%
12,CCOC(=O)CSc1nnc([C@@H](N)CC(C)C)o1.Cl,-13.08%
13,Cn1ccc(C(=O)N2CCC3(CCN3c3ncccn3)C2)n1.O=C(O)C(F)(F)F (centres undefined),24.82%
14,Cc1ccc(CN(C)C(=O)CN2CCCC2c2cnn(C)c2)o1 (centres undefined),15.31%
15,Cc1ccc(-c2nc(CN3CCOC(Cn4cccn4)C3)no2)cc1 (centres undefined),60.58%
16,O=C1CN(Cc2nnc(-c3ccc(Br)o3)o2)CCN1,51.83%
17,O=C(C1NCCc2[nH]cnc21)N1CCC2(CC1)CNc1ccccc12 (centres undefined),80.65%
18,CN(C)CC(=O)N1CCC2(CCc3ccc(-c4ccncc4)cc32)CC1.O=C(O)C(F)(F)F.O=C(O)C(F)(F)F,-52.11%
19,COc1ccc(C)cc1CN1CCn2cccc2C1C (centres undefined),86.02%
20,C=C(C)CN1CCN(Cc2cnc(-c3ccccc3C)nc2)CC1.O=C(O)CC(O)(CC(=O)O)C(=O)O,1.349%
21,CCCC1CN(CCOc2ccccc2)C(=O)c2cccnc2O1 (centres undefined),-5.894%
22,CN(C)Cc1ccc(C(=O)N2CCCC(COc3ccc(F)cc3)C2)o1 (centres undefined),1.225%

row,Structure (SMILES),Percent Effect
1,Cc1ccc2cc(CN(C)Cc3ccccn3)c(=O)[nH]c2c1,-6.108%
2,FC(F)Oc1ccccc1CN1CCCC(c2nccn2CC2CC2)C1 (centres undefined),23.85%
3,CC(C)c1nc2c(n1C)CCN(Cc1nc(-c3ccsc3)no1)C2,103.5%
4,Cc1ccc(CN2CC[C@H]3OCC[C@@H](C(=O)NC4CC4)[C@@H]3C2)o1.O=C(O)C(F)(F)F,-2.405%
5,O=C(CCn1c(=O)oc2ccccc21)NCC(O)c1ccccc1 (centres undefined),71.18%
6,COCCNc1nc(-n2nc(C)cc2C)nc2sc3c(c12)CCCC3,40.33%
7,COCCNC(=O)[C@@H]1C[C@@H]2CCN(c3ncccn3)C[C@H]2O1.O=C(O)C(F)(F)F,-37.39%
8,O=C(O)C(F)(F)F.O=C1COC2(CCN(C(=O)C3CC=CC3)CC2)CN1Cc1cccnc1,-29.72%
9,O=C(O)C(F)(F)F.O=C(O)C(F)(F)F.c1cc(CN2CCO[C@H]3[C@H](OCC4CCCC4)CC[C@@H]32)ccn1,3.983%
10,Cc1noc(C)c1CNc1c(N2CCCC2)cccc1N1CCCC1,65.01%
11,O=C(Nc1ccccn1)C1(n2cnnn2)CCCCC1,4.562%
12,Cc1nnc(NCc2ccccc2Cl)c(C#N)c1C,29.74%
13,CC(C)(C)c1cc(NC(=O)CN2CCCC2Cn2cccn2)on1 (centres undefined),77.39%
14,CN(C)c1ncnc2c1CCN(CC1CCOC1)CC2.O=C(O)C(F)(F)F (centres undefined),-1.073%
15,Cc1nnc2n1CCN(Cc1ncc(-c3ccc(Cl)cc3)o1)C2,-15.98%
16,O=C(O)C(F)(F)F.O=C(O)C(F)(F)F.c1cnc(N2CCOC3(CCN(CC4CCCCC4)CC3)C2)nc1,13.11%
17,Cc1cccc(CNC(CN2CCN(C)CC2)c2ccccc2)c1 (centres undefined),-9.551%
18,Cc1noc(C)c1CN1CCc2ncnc(-c3ccncc3)c2CC1.O=C(O)C(F)(F)F.O=C(O)C(F)(F)F,7.897%
19,CCNC(=O)NC(=O)CNC(C)(C)c1ccc2c(c1)OCCO2,11.57%
20,CCOCC(=O)Nc1ncn(Cc2cccc(Br)c2)n1,-16.14%
21,CCN(CCn1c(=O)oc2ccccc21)CC1CCOCC1,86.99%
22,CC(C)COc1ccccc1C(N)CC(C)C (centres undefined),-26.57%

row,Structure (SMILES),Percent Effect
1,COc1cccc(-c2nc(CNCCn3cccn3)cs2)c1,90.69%
2,Cc1ccc2c(c1)CCC21CCN(C(=O)CN(C)C)CC1.O=C(O)C(F)(F)F,-22.19%
3,COCC(O)CN1CC(C)(C)CN(C(=O)CCc2ccccc2)CC1=O (centres undefined),27.88%
4,O=S(=O)(C/C=C/c1ccccc1)Cc1nc(C2CC2)no1,19.84%
5,CCN(CC)S(=O)(=O)CC(=O)N1CCc2ccc(F)cc21,-19.64%
6,O=C(O)C(F)(F)F.O=C(O)C(F)(F)F.c1cnn(CCCO[C@@H]2CC[C@H]3[C@H]2OCCN3CC2CC2)c1,-27.44%
7,CNC(=O)CC1CCN(Cc2nc(-c3cccc(Cl)c3)oc2C)CC1,52.75%
8,CNC(=O)[C@H]1C[C@@H]2CCN(c3nnc(C)s3)C[C@@H]2O1.O=C(O)C(F)(F)F,0.7881%
9,CC(=O)CN1CC2(CCNCC2)COc2ccccc2S1(=O)=O.O=C(O)C(F)(F)F,-27.15%
10,CC(C)CC(NC(=O)c1ccco1)c1nc2cccnc2n1C (centres undefined),-10.38%
11,O=C(Nc1c(N2CCCC2)cccc1N1CCCC1)c1cnccn1,26.63%
12,COc1cccc(-c2nc(CNCCCn3cccn3)cs2)c1,37.34%
13,Cc1nc(Nc2cnccn2)cc(C2CCCN2)n1.Cl (centres undefined),-30.38%
14,CCNC(=O)Cc1ccc(NC(=O)NC(CC)c2ccncc2)cc1 (centres undefined),-2.186%
15,CC(Nc1cccc(COCc2ccco2)c1)C(=O)NC(N)=O (centres undefined),0.6149%
16,CN1CCCC1c1cccc(Cc2ccccc2F)n1 (centres undefined),69.94%
17,CCN(CC)Cc1ccc(C(=O)N2CCN(CC(C)O)CC2)cc1 (centres undefined),9.654%
18,NC[C@H]1CC[C@H](C(NC(=O)c2cccc(F)c2)c2ccccn2)CC1 (some centres undefined),107.2%
19,CCOc1ccc(C2C3=C(O)OCC3=Nc3nc(SC)nc(N)c32)cc1 (centres undefined),5.942%
20,O=C(NCC1CC1)[C@@H]1CCO[C@@H]2CCN(CCc3ccccc3)C[C@H]21.O=C(O)C(F)(F)F,-21.47%
